TDP1 cell noCPT – qHTS for Inhibitors of human tyrosyl-DNA phosphodiesterase 1 (TDP1): qHTS in cells in absence of CPT. Potency, µM (top dose mostly 46.2 µM), without a hit: at the highest dose activity change, negative = growth inhibition, actives largely listed as inhibitors. DT40 Tdp1-/- hTDP1 cells, no CPT, ATP luminescence, 48 h. hit rate 15% among 420,000; further: potency means the concentration at half of the fitted maximal effect; nearly all actives have a fitted effect of over 55% in size
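Seeded 400 DT40-hTDP1 cells/well (vehicle DMSO, no 20 nM CPT); pinned compounds; ≥48 hr at 37 °C; CellTiter-Glo luminescence as viability measure.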
LDHA inh – blocks human lactate dehydrogenase A | P00338 | hit rate 0.15% among 480,000 | AID 1347041 | activity change, % (values are at about 110 or 230 µM) | purified LDHA, NADH/diaphorase-resazurin fluorescence; active compounds read low; in the data active means activity change below about -30%; inconclusive means mostly about -25% to -30%;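 further: plate controls were DMSO wells for no effect and wells without enzyme for full effect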
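Remaining NADH was detected by diaphorase (0.133 mg/mL) converting 37 µM resazurin to fluorescent resorufin, read at 0 and 20 minutes. The preceding 5-minute room-temperature reaction used 2 nM LDHA, 0.2 mM sodium pyruvate and 0.06 mM NADH at pH 7.4.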
Gal4-VP16 FLuc – Gal4-VP16 reporter inhibition counter-screen; Drosophila S2 Gal4-VP16 UAS-luciferase, luminescence, 20 h; Potency, µM (series often up to 53.6 µM), for the others: at the highest dose activity, negative = inhibition, most hits filed as inhibitors; hit rate 3.5% among 310,000;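 further: Gal4-VP16 expression switched on by copper sulfate through the metallothionein promoter; potency means the concentration at half of the fitted maximal effect; nearly all actives have a fitted effect of over 50% in size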
TDP1 cell CPT – growth inhibition of DT40 Tdp1-/-;hTDP1 cells with camptothecin (screen for TDP1 inhibitors). chicken DT40 Tdp1-/-;hTDP1 cells + 20 nM CPT, ATP luminescence, 48 h. Potency, µM (highest dose often 46.2 µM), without a hit: at the top dose activity change, negative = growth inhibition, hits mostly inhibitors. hit rate 12% among 420,000; further: potency means the concentration at half of the fitted maximal effect; nearly all actives have a fitted effect of over 55% in size
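Chicken DT40 Tdp1-/- cells stably complemented with human TDP1 were seeded at 400 cells/well in medium containing 20 nM camptothecin, exposed to pin-transferred compounds, and grown at 37 °C for at least 48 hr. Viability was read as ATP luminescence.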
RORg inh – ROR gamma (mouse) transcription inhibition; AID 2551; Drosophila S2 Gal4-RORgamma UAS-luciferase reporter, 20 h; P51450; Potency, µM (doses to about 53.6 µM), for the others: top-dose activity change, negative = inhibition, actives largely listed as inhibitors; hit rate 5.4% among 310,000; further: potency means the concentration at half of the fitted maximal effect; nearly all actives have a fitted effect of over 60% in size
Target sequence (P51450 whole entry, looked up, the tested form may be a part): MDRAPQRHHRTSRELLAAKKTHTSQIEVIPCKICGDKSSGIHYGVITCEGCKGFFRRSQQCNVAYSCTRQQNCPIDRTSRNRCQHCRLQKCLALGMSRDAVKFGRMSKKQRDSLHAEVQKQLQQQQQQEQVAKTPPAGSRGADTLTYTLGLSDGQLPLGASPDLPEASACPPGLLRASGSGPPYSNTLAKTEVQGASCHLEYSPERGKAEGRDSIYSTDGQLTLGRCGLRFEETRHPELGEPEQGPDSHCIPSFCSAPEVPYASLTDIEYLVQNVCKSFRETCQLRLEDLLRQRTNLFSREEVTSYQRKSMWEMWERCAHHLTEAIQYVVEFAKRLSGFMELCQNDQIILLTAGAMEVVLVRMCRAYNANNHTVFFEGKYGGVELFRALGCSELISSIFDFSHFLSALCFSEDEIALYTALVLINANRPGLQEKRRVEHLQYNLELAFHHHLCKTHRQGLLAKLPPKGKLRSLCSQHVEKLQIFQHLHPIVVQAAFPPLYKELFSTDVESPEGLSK
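Luciferase reporter read in Schneider cells carrying Gal4-RORγ (mouse) and UAS-Photinus luciferase; cells given compound 1 h before 700 uM copper sulfate induction, then incubated 20 h at ambient temperature.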
IL-1B inflam inh – inhibitors of inflammasome signaling (IL-1 beta secretion); THP-1 LPS/ATP IL-1B secretion, AlphaLISA, 16 h; active compounds read low; activity change, % at 57.5 µM; hit rate 4.7% among 360,000; in the data active means activity change below about -50%; inconclusive means mostly about -30% to -49%
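THP-1 cells pretreated 1 hr with compounds (up to 57.5 uM final), then stimulated with LPS (250 ng/mL final) plus ATP (1.25 mM final); secreted IL-1B measured by AlphaLISA after 16 hr, decreased signal indicating inhibition.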
Numbers without * were called inactive; ? = inconclusive; . = no result shown. An excerpt weighted towards active compounds, which were near 18% of everything screened. Unless noted, the call rests on the fitted dose curve; in most records, active means well fitted curve in the direction sought with a large enough effect; inconclusive means small, poorly fitted or top-dose-only effect, or another doubt; inactive means no such curve, though single readings can be large; an effect the other way counts as inactive or inconclusive. Unless noted, on the % scale 0 is the no-effect control and ±100 the full control effect.

SMILES	TDP1 cell noCPT	LDHA inh	Gal4-VP16 FLuc	TDP1 cell CPT	RORg inh	IL-1B inflam inh
O=[N+]([O-])c1cccc(C2NCC(c3ccccc3Cl)c3c2[nH]c2ccccc32)c1 (stereo unspecified)	?	-2	3%	?	14%	-63*
CCCCC1CCC(C(=O)C2CCC(c3ccccc3)C2)CC1 (stereo unspecified)	.	3	.	.	.	.
CCc1nc2c(OCC(N)=O)cccn2c1N(C)C(=O)C(C)C	-10%	-3	.	-11%	.	30
Cc1ccc(S(=O)(=O)N2CCN(c3nc(-c4cncs4)nc4ccccc34)CC2)cc1	7.1µM*	-13	.	10µM*	.	.
CCOc1cccc(CNCCCSc2ncccn2)c1	15µM*	-13	-13%	4.6µM*	-12%	-23
CC1CCCN(C(=O)C2CCN(C(=O)c3cc4ccccc4n3C)CC2)C1 (stereo unspecified)	.	2	.	.	.	.
NC(Cc1ccc(F)cc1)c1csc(Nc2ccc(C(=O)NCCCO)cn2)n1 (stereo unspecified)	?	-4	.	?	.	-4
Cc1ccc2oc(=O)n(CCNC(=O)Nc3ccccc3Cl)c2c1	?	9	.	18µM*	.	.
CC(=O)c1cn(CC(=O)Nc2c(C)cccc2C)c2ccccc12	8.2µM*	-3	7.1µM*	10µM*	-18%	-15
O=C(c1csnn1)N1CCC[C@@]2(CCN(Cc3cc(C(F)(F)F)cc(C(F)(F)F)c3)C2)C1	?	.	4%	?	-1%	.
Cn1cc(C(=O)c2ccc(Cl)cc2Cl)cc1C(=O)N/N=C(\N)COc1ccc(Cl)cc1	?	-15	3.5µM*	?	1.4µM*	1
Cc1ccc(-n2nnnc2SCC(=O)Nc2cccnc2Cl)cc1	?	0	13µM*	-12%	?	18
CCOc1ccc(-c2cc(C(=O)NCc3ccc(C)cc3)c3ccccc3n2)cc1	-14%	-4	.	-17%	.	.
Cc1nc2ccc(NC(=O)Nc3ccnc4cccnc34)cc2o1	21µM*	.	5%	?	39%	.
O=C(COC(=O)c1cc2ccccc2oc1=O)NCc1ccccc1Cl	.	15	.	.	.	.
CCN1CCOC(CC(=O)Nc2ccc([N+](=O)[O-])cc2)C1=O (stereo unspecified)	?	-5	-11%	15µM*	34%	-2
CC(=O)c1cc2c(cc1NC(=O)C1CN(C(C)=O)c3ccccc3O1)OCO2 (stereo unspecified)	21µM*	-1	.	15µM*	.	16
Cc1ccc(NC(NC(=O)c2cccs2)C(Cl)(Cl)Cl)cc1C (stereo unspecified)	18µM*	-3	8%	?	27%	?
COc1ccc(CCN2C(=O)CN(C3CCCCCC3)C(=O)C2c2ccccc2F)cc1OC (stereo unspecified)	.	0	.	.	.	.
CC(C)c1ccc(CC(=O)N2CCC2(C)C(=O)Nc2ccc3c(c2)OCO3)cc1 (stereo unspecified)	18µM*	1	.	?	.	29
CC(=O)c1ccc(N2CCN(c3ccc(S(=O)(=O)N4CCN(C)CC4)cn3)CC2)cc1	-36%	-2	2%	-33%	18%	35
CC(=O)c1ccc(N2CCN(Cc3nc(Cc4ccccc4)no3)CC2)cc1	16µM*	-3	?	?	3.5µM*	13
O=C1C(=Cc2ccc(F)cc2)CCc2ccccc21	21µM*	3	.	16µM*	.	-13
CCN1CCN(C(C)C(=O)NC2CCCCC2)CC1 (stereo unspecified)	0%	-31*	6%	-3%	-3%	-10
CSc1nc(C)c(CCC(=O)NC(c2ccccc2)C(C)C)c(C)n1 (stereo unspecified)	.	8	.	.	.	.
O=[N+]([O-])c1cc(Br)c(Nc2ccccc2)c([N+](=O)[O-])c1	0.92µM*	-4	13µM*	0.82µM*	?	-98*
CCn1c(C(=O)NC2CCN(CC(=O)NC(C)C)CC2)cc2ccccc21	.	-4	.	.	.	.

Screening data (PubChem BioAssay)
